According to PubChem BioAssay (EPA / NIEHS):
Results filed as inconclusive are left out. The source made the active and inactive calls. How the source made its calls, unless noted: active means hit-call score of the fitted dose curve at least 0.9, where 1 is the maximum; inconclusive means response in the unintended direction; inactive means score below 0.9.

Columns and labels:
[1] = TOX21_p53_BLA_p2_viability: Viability Assessment in the Tox21 HCT-116 p53 Agonism Beta-lactamase Assay, Phase 2 (AID 2283591);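 further: compound exposure lasted 16 h at 37 °C; actives lower the ATP signal meaning cytotoxicity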
Summary of the method: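 HCT116 p53-bla cells, 4000/well, dosed after 5 h plating (217-fold dilution of DMSO stocks) and incubated 16 h at 37C. Viability taken as cellular ATP by CellTiter-Glo luminescence after 30 min RT; signal loss marks cytotoxicity.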

[2] = biological target: Cellular tumor antigen p53 (Homo sapiens) (UniProt P04637); assay: TOX21_p53_BLA_p2_ratio: Tox21 HCT-116 p53 Agonism Beta-lactamase Assay, Ratio, Phase 2 (AID 2283592)
Sequence of Cellular tumor antigen p53 (Homo sapiens) (P04637 whole entry, looked up): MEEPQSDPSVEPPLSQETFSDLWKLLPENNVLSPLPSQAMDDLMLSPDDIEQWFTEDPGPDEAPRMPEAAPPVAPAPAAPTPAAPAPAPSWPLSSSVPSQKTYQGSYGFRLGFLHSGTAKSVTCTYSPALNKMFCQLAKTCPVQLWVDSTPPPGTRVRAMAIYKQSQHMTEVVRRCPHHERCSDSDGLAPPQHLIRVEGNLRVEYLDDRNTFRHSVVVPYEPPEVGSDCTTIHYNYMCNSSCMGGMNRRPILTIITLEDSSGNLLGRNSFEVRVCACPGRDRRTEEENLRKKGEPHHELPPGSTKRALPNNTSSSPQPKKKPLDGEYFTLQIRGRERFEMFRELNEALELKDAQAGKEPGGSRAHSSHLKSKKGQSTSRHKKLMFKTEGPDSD
Summary of the method: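 DMSO-normalized, positive-direction endpoint derived from the 460 nm/530 nm FRET ratio in HCT116 p53 beta-lactamase reporter cells exposed 16 h at 37C and loaded with CCF4-AM for 2 h.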

[3] = TOX21_p53_BLA_p3_viability: Viability Assessment in the Tox21 HCT-116 p53 Agonism Beta-lactamase Assay, Phase 3 (AID 2283593);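 further: cells exposed to compound for 16 h before reading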
Summary of the method: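 HCT116 cells, 4000/well, dosed 5 h after plating by pin transfer (217-fold dilution from DMSO stock) and incubated 16 h at 37C, 5% CO2. Viability read as ATP luminescence with CellTiter-Glo after 30 min at room temperature.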

[4] = biological target: Cellular tumor antigen p53 (Homo sapiens) (UniProt P04637); assay: TOX21_p53_BLA_p3_ratio: Tox21 HCT-116 p53 Agonism Beta-lactamase Assay, Ratio, Phase 3 (AID 2283596)
Summary of the method: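 Cells were seeded at 4000/well, rested 5 h at 37C, then dosed with DMSO compound solutions (217-fold dilution) for 16 h. CCF4-AM substrate was loaded for 2 h at room temperature, and the 460/530 nm emission ratio was fitted for gain of signal versus DMSO.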

[5] = biological target: Cellular tumor antigen p53 (Homo sapiens) (UniProt P04637); assay: TOX21_p53_BLA_p5_ratio: Tox21 HCT-116 p53 Agonism Beta-lactamase Assay, Ratio, Phase 5 (AID 2283599)
Summary of the method: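 HCT-116 p53-bla cells (4000/well) plated 5 h, dosed with compound (217-fold DMSO dilution) for 16 h at 37 C; CCF4-AM substrate 2 h at room temperature. Activity is the 460/530 nm emission ratio (405 nm excitation), fitted in gain-of-signal direction versus DMSO.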

[6] = TOX21_p53_BLA_p5_viability: Viability Assessment in the Tox21 HCT-116 p53 Agonism Beta-lactamase Assay, Phase 5 (AID 2283600)
Summary of the method: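 Here cell health was gauged by ATP levels in wells holding 4000 cells, each treated 16 h with DMSO-delivered compounds at 217-fold dilution; reduced luminescence marked toxicity.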

[7] = biological target: Cellular tumor antigen p53 (Homo sapiens) (UniProt P04637); assay: TOX21_p53_BLA_p4_ratio: Tox21 HCT-116 p53 Agonism Beta-lactamase Assay, Ratio, Phase 4 (AID 2283601)
Summary of the method: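 HCT-116 p53 beta-lactamase reporter cells (4000/well) preincubated 5 h, then compound (217-fold dilution of DMSO stock) for 16 h at 37C. CCF4-AM substrate added 2 h at room temperature; 460/530 nm emission ratio fitted upward versus DMSO.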

[8] = ACEA_ER_AUC_viability: ACEA Biosciences xCELLigence Real-Time Cell Analysis on Estrogen Receptor Agonism for Viability (AID 2283782);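 further: hit means loss of impedance signal meaning reduced cell growth or viability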
Summary of the method: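 Read-out: real-time electrical impedance (RT-CES) area under curve, loss of signal taken as reduced viability, normalized to DMSO baseline. T-47D cells, charcoal-stripped serum medium, compounds up to 100 uM final, continuous exposure, 80 h.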

[9] = CCTE_Harrill_HTTr_Viability_MCF7: CCTE's 6-hour Cell Viability Assessment for the High-Throughput Transcriptomics (HTTr) Platform, in MCF-7 cells cultured in DMEM + 10% fetal bovine serum, Harrill Lab (AID 2284010; active means hit-call score of the fitted dose curve at least 0.9, where 1 is the maximum; inactive means score below 0.9)
Summary of the method: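 Read-out is propidium iodide gain of signal by high-content imaging, reflecting membrane integrity loss. Measurements are taken 6 h after dosing, eight concentrations per chemical, with DMSO serving as baseline for bidirectional curve fitting.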

[10] = CCTE_Harrill_HTTr_Apoptosis_MCF7: CCTE's 6-hour Apoptosis Assessment for the High-Throughput Transcriptomics (HTTr) Platform, in MCF-7 cells cultured in DMEM + 10% fetal bovine serum, Harrill Lab (AID 2284011; active means hit-call score of the fitted dose curve at least 0.9, where 1 is the maximum; inactive means score below 0.9)
Summary of the method: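 Apoptosis in MCF-7 cells grown in DMEM with 10% fetal bovine serum was scored after a six hour exposure by high content imaging of caspase-3/7 activation (CellEvent Caspase 3/7 Green), with DMSO serving as negative control and baseline.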

Measured: AC50

CC(C)(C)CC(=O)OCC(=O)[C@@]12OC(C)(C)O[C@@H]1C[C@H]1[C@@H]3CCC4=CC(=O)C=C[C@]4(C)[C@@]3(F)[C@@H](O)C[C@@]12C
not listed: [8] | [9] | [10]
inactive: all other assays above

CCCCCCCCCCCCCCCC(=O)OCC(COC(=O)CCCCCCCCCCCCCCC)OC(=O)CCCCCCCCCCCCCCC
not listed: [8] | [9] | [10]
inactive: all other assays above

O=[N+]([O-])c1cc(C2CCCCC2)c(O)c([N+](=O)[O-])c1
inactive: [1] | [3] | [5] | [6] | [7]
active: [2] 1.77 µM | [4] 902 nM

CCCCCCCC/C=C/CCCOC(C)=O
not listed: [9] | [10]
inactive: all other assays above

CCC1(CO)COCOC1
inactive: [1] | [2] | [3] | [4] | [5] | [7]

C1OCOCO1
inactive: [1] | [2] | [3] | [4] | [6] | [7]

C(=C/c1ccccc1)/c1ccccc1
inactive: [1] | [2] | [3] | [4] | [6]

CC(=O)c1sc(C)nc1C
inactive: [1] | [2] | [3] | [4] | [5] | [7]

CCCCCCCCCCCCCCCC(=O)OC(C)C
inactive: [1] | [2] | [3] | [4] | [5] | [7]

C[C@H](/C=C/[C@H](C)C(C)(C)O)[C@H]1CC[C@H]2/C(=C/C=C3C[C@@H](O)C[C@H](O)C3)CCC[C@]12C
inactive: [1] | [2] | [4] | [6]
active: [3] 30 µM

CC(=O)CC(C)=O
inactive: [1] | [2] | [3] | [4] | [6]

CCCCCCC(=O)O[C@H]1CC[C@H]2[C@@H]3CCc4cc(O)ccc4[C@H]3CC[C@]12C
inactive: [1] | [2] | [3] | [4] | [6] | [7]

O=C(O)CCC(=O)OC[C@@H](NC(=O)C(Cl)Cl)[C@H](O)c1ccc([N+](=O)[O-])cc1
inactive: [1] | [2] | [3] | [4] | [6]

CCN(CC)CCNC(=O)c1cc(Cl)c(N)cc1OC
inactive: [1] | [2] | [3] | [4] | [6] | [7]

Cc1ccccc1OCC(O)CO (centres undefined)
inactive: [1] | [2] | [3] | [4] | [6] | [7]

C[C@]12CCC(=O)C[C@@H]1CC[C@@H]1[C@@H]2CC[C@]2(C)C=CC[C@@H]12
inactive: [1] | [2] | [3] | [4] | [6] | [7]

CC(C)(O)C#CC(C)(C)O
inactive: [1] | [2] | [3] | [4] | [6]

O=C1c2ccccc2C(=O)c2cc(O)ccc21
active: [2] 37.8 µM | [7] 42.5 µM
inactive: [1] | [3] | [4] | [5]

COc1cc2c(cc1OC)CC(=O)N(CCCN(C)C[C@H]1Cc3cc(OC)c(OC)cc31)CC2
inactive: [1] | [2] | [3] | [4] | [6] | [7]

COc1ccc2cc([C@H](C)C(=O)O)ccc2c1
not listed: [6]
inactive: all other assays above

[O]=[Zr]
inactive: [1] | [2] | [3] | [4] | [6]

SCCSCCS
inactive: [1] | [2] | [3] | [4] | [6] | [7]

CCc1nccnc1CC
inactive: [1] | [2] | [3] | [4] | [6] | [7]

N=C(N)c1ccc2cc(OC(=O)c3ccc(N=C(N)N)cc3)ccc2c1
inactive: [1] | [2] | [3] | [4] | [6]

OCC(CO)N[C@H]1C[C@](O)(CO)[C@@H](O)[C@H](O)[C@H]1O
inactive: [1] | [2] | [3] | [4] | [6]

O=C(CCCN1CCN(c2ccccn2)CC1)c1ccc(F)cc1
inactive: [1] | [2] | [3] | [4] | [6] | [7]

CC(=O)N(O)CCCCCNC(=O)CCC(=O)N(O)CCCCCNC(=O)CCC(=O)N(O)CCCCCN
inactive: [1] | [2] | [3] | [4] | [7]

CC(O)[C@@H]1NC(=O)[C@H](Cc2ccccc2)NC(=O)[C@H](C(C)O)NC(=O)[C@H](CCCCN)NC(=O)[C@H](Cc2c[nH]c3ccccc23)NC(=O)[C@H](Cc2ccccc2)NC(=O)[C@H](Cc2ccccc2)NC(=O)[C@H](CC(N)=O)NC(=O)[C@H](CCCCN)NC(=O)[C@@H](NC(=O)CNC(=O)[C@H](C)N)CSSC[C@@H](C(=O)O)NC(=O)[C@H](CO)NC1=O (some centres undefined)
inactive: [1] | [2] | [3] | [4] | [6] | [7]

O=C(O)C(Cc1cc(I)c(O)c(I)c1)c1ccccc1 (centres undefined)
inactive: [1] | [2] | [3] | [4] | [7]

COc1ccc(C(=O)N2CCN(CC(=O)N3CCOCC3)CC2)cc1
inactive: [1] | [2] | [3] | [4] | [6] | [7]

NC(=O)[C@@H]1CCCN1C(=O)[C@H](Cc1cnc[nH]1)NC(=O)[C@@H]1CCC(=O)N1
inactive: [1] | [2] | [3] | [4] | [5] | [7]
